KCNQ2 pot: enhances the rat KCNQ2 potassium channel; CHO-K1 KCNQ2, FluxOR thallium flux fluorescence; active compounds read high; 0.54% of 310,000 active; B-score at 10 µM;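 active = fluorescence ratio B-score at least 3 SD of library B-scores, with initial fluorescence B-score within 3 of them, cut at about 5.3 in these data; same plate scores as AID 2156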;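 also: B-score of peak minus minimum over baseline fluorescence ratio after K+ and Tl+ stimulus; positive B-score means potentiation of KCNQ2 with more thallium influx and brighter signal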
KCNQ2 inh: blocks the rat KCNQ2 potassium channel | B-score at 10 µM | 1.1% of 310,000 active | CHO-K1 KCNQ2, FluxOR thallium flux, 20 min; active compounds read low | O88943;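 active = fluorescence ratio B-score at most minus 3 library SDs, with starting brightness B-score within 2 library SDs, cut at about -5.5 in these data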
KCNQ2 block conf: rat KCNQ2 channel inhibition, confirmatory screen; shares compounds with KCNQ2 inh; KCNQ2-expressing cells, thallium flux; active compounds read low; activity change, negative = inhibition, % at 10 µM; 57% of 1,000 active;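 also: 0% = vehicle wells and values are ratio percent relative to vehicle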
KCNQ1 spec: selectivity of KCNQ2 inhibitors against human KCNQ1; AID 493026; activity change, negative = inhibition, % at 10 µM; 15% of 1,000 active; KCNQ1-expressing cells, FluxOR thallium flux fluorescence; active compounds read low; shares compounds with KCNQ2 inh;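 active = activity change at least 3 SD of negative controls below their mean in both duplicate wells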;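 also: CHO cells stably transfected with KCNQ1 and depolarized by potassium stimulus; peak minus minimum fluorescence over baseline after thallium addition; 0% = vehicle negative control and -100% = blank without thallium stimulus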
Target sequence (P51787 whole entry, looked up): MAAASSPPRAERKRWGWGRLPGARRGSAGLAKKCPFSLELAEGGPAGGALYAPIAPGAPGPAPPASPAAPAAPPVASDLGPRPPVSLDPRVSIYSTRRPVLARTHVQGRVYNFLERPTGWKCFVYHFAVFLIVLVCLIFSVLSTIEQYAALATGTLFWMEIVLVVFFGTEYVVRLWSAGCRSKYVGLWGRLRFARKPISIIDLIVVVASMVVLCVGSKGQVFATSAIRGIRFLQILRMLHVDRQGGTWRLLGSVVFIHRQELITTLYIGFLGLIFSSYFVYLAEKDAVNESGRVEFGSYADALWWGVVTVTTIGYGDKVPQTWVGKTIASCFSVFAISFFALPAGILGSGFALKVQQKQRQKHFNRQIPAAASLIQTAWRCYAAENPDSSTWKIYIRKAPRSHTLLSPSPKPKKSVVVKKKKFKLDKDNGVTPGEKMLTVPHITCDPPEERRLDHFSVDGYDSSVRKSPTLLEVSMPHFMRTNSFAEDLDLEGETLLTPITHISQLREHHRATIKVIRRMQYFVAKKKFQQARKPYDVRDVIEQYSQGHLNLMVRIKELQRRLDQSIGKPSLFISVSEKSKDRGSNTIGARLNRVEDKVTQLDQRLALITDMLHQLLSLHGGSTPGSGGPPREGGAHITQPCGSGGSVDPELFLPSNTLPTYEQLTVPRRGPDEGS
CHO parental ctr: activity in parental CHO cells lacking KCNQ2; shares compounds with KCNQ2 inh; thallium flux counter-screen; active compounds read low; activity change, % at 10 µM; 14% of 1,000 active; AID 493029;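 also: 0% = vehicle negative controls with stimulus buffer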
KCNQ2 inh confirm: confirmation of rat KCNQ2 potassium channel inhibitors; shares compounds with KCNQ2 inh; KCNQ2-expressing cells, automated patch clamp current; calls only at 10 µM; 49% of 550 active; AID 588531
An asterisk follows results filed as active; i = inactive; x = no result given; + = active, no number. Hits are enriched below; roughly 1.6% of the tested compounds scored in any of these assays. Unless noted, no rule for the calls is given here.

SMILES	KCNQ2 pot	KCNQ2 inh	KCNQ2 block conf	KCNQ1 spec	CHO parental ctr	others
Cc1cc(C(=O)Nc2ccccc2Cl)c2ccccc2n1	-6.9	-6.9*	-31%*	i	i	KCNQ2 inh confirm=+
COc1cccc(OCC(O)CN2CCN(c3ccccn3)CC2)c1 (stereo not given)	0.33	i	x	x	x
O=C(NCc1ccncc1)C(=O)NCC1OCCN1S(=O)(=O)c1cc(F)ccc1F (stereo not given)	1.5	i	x	x	x
COc1ccc(NC(=O)CC2C(=O)N(C)C(=S)N2CCc2ccc(F)cc2)cc1 (stereo not given)	x	i	x	x	x
CC1CN(S(=O)(=O)c2cc(C(=O)N(CCc3ccccc3)Cc3ccccc3)ccc2Cl)CC(C)O1 (stereo not given)	-7.2	-7.2*	i	i	i
O=C(C1=C[C@@H](c2ccccc2)C[C@@H](OCc2ccc(CO)cc2)O1)N1CCN(Cc2ccc3c(c2)OCO3)CC1	-5.8	-5.8*	x	x	x
COc1ccc(-c2cc(C(F)(F)F)n3ncc(C(=O)N4CCc5ccccc5C4)c3n2)cc1	-6.8	-6.8*	i	i	i
O=C(Nc1cc(Cl)ccc1N1CCCCC1)c1cccs1	x	i	x	x	x
CC(NC(=O)CNC(=O)c1cccc(Cl)c1)c1ccccc1 (stereo not given)	x	i	x	x	x
COc1ccc(-n2cc(CNCCc3cscn3)c(-c3ccccc3Cl)n2)cc1	x	i	x	x	x
COc1cc2c(cc1NC(=O)COC(=O)/C=C/c1ccc([N+](=O)[O-])cc1)oc1ccccc12	x	i	x	x	x
COc1ccc(C(=O)Cn2c(Cl)nc3c2c(=O)n(C)c(=O)n3C)cc1	0.77	i	x	x	x
CS(=O)(=O)Cc1cccc(C(=O)NN(c2ccccc2)c2ccccc2)c1	x	i	x	x	x
COc1ccc(N(CC(=O)NC2CCCCC2)C(=O)c2ccc(C)s2)c(OC)c1	x	i	x	x	x
CCCc1cc(=O)[nH]c(SCCCCN2C(=O)c3ccccc3C2=O)n1	x	i	x	x	x
CCc1nnc(NC(=O)CCC(=O)N2CCN(c3cccc(Cl)c3)CC2)s1	x	i	x	x	x
Cc1occc1C(=O)N(Cc1nc(-c2ccccc2)no1)C(C)C	x	i	x	x	x
COc1ccc(C(=O)C/C(=C\C(=O)c2ccc(C)cc2)c2ccccc2)cc1	-7.7	-7.7*	i	i	i
Cc1cccc(OCCCOc2cccc3cccnc23)c1C	x	i	x	x	x
CN(Cc1ccc(Cl)cc1Cl)C(=O)CNC(=O)c1ccc2c(c1)OCO2	x	i	x	x	x
CCN(CC(=O)NCc1ccc(F)cc1)C(=O)CN1CCN(c2cc(Cl)ccc2C)CC1	-9.5	-9.5*	-26%*	i	i	KCNQ2 inh confirm=+
COc1cccc(-c2cc(C(=O)NCC3CCCO3)c3cc(C)cc(C)c3n2)c1 (stereo not given)	x	i	x	x	x
Cc1ccc(C(C[N+](=O)[O-])Sc2ccc(N)cc2)cc1 (stereo not given)	-9.4	-9.4*	-30%*	i	i	KCNQ2 inh confirm=i
COc1ccc(C(=O)N2CCN(c3ncccn3)CC2)cc1[N+](=O)[O-]	0.54	i	x	x	x
CCCCn1cnc2c(c(-c3ccccc3)c(-c3ccccc3)n2Cc2ccco2)c1=N	-7.6	-7.6*	-27%*	i	i	KCNQ2 inh confirm=i
SMILES	KCNQ2 pot	KCNQ2 inh	KCNQ2 block conf	KCNQ1 spec	CHO parental ctr	others
O=C(Cn1ncc2c3ccccc3n(Cc3ccccc3)c2c1=O)NC1CCCC1	x	i	x	x	x
CC1CCCN(C(C(=O)Nc2ccc3c(c2)OCCO3)c2ccccc2)C1 (stereo not given)	x	i	x	x	x
CCOC(=O)C1=C(c2ccccc2)N(C)C(=O)NC1c1ccc(OC(F)F)c(OC)c1 (stereo not given)	-5.6	-5.6*	x	x	x
Cc1ccc(S(=O)(=O)Nc2cccc3ncccc23)cc1	x	i	x	x	x
CCc1nc(SCC(=O)Nc2cc(C)ccc2OC)c2c(C)c(C)sc2n1	-6.8	-6.8*	i	i	i
CCN(CC(=O)NCc1ccc(Cl)cc1)C(=O)c1oc2ccccc2c1C	-7	-7*	-19%*	i	i	KCNQ2 inh confirm=+
CCOc1ccc(N(CC(=O)NCc2ccc(F)cc2)C(=O)CCC(=O)Nc2nccs2)cc1	x	i	x	x	x
COc1cccc(N2CCN(C(=O)c3cc4ccc(OC)cc4[nH]3)CC2)c1	1.2	i	x	x	x
COc1ccc(C(=O)NCCNc2nc3ccc(C)cc3cc2C#N)cc1OC	0.46	i	x	x	x
O=C(NC1CCCC1)C(c1ccccc1)N(C(=O)c1csnn1)c1ccccc1F (stereo not given)	0.47	i	x	x	x
COc1ccc(CCNC(=O)Nc2cccs2)c(OC)c1	x	i	x	x	x
COc1ccc(C(=O)OC2CCN(c3ncc(C(F)(F)F)cc3Cl)CC2)cc1	-8.7	-8.7*	i	i	i
CCC(C)NC(=O)c1ccc(CS(=O)(=O)Cc2ccc(Cl)cc2)o1 (stereo not given)	x	i	x	x	x
COCCN(C(=O)Cc1cccs1)C(C(=O)NCc1ccc(OC)cc1)c1ccc(C(C)C)cc1 (stereo not given)	-8.6	-8.6*	-35%*	i	i	KCNQ2 inh confirm=+
CC1(C)CC(=O)C=C(C(=O)N2CCCC(C(=O)c3cccc(C(F)(F)F)c3)C2)O1 (stereo not given)	0.21	i	x	x	x
COCCNC(=O)c1ccccc1NC(=O)c1ccc(Cl)c(S(=O)(=O)Nc2ccc(C)cc2C)c1	x	i	x	x	x
O=C(CSc1nnc(Cc2cccs2)n1Cc1ccco1)Nc1ccc(Cl)cc1Cl	-6.9	-6.9*	i	i	i
C=C(C)c1ccc(C(C)(C)NC(=O)N(Cc2ccccc2)Cc2ccco2)cc1	-6.9	-6.9*	-16%*	i	i	KCNQ2 inh confirm=i
O=C(Oc1ccc(Oc2ccccc2)cc1)N1CCC(O)CC1	1.6	i	x	x	x
O=C(NCc1cccnc1)c1nn2cccnc2c1Cl	0.05	i	x	x	x
Cc1cccc(C)c1NC(=O)/C(C#N)=C/c1ccc(-c2ccc(C(=O)O)cc2)o1	x	i	x	x	x
CCC(C)(C)NC(=O)c1ccccc1Oc1ccccc1	x	i	x	x	x
CCOc1ccc(S(=O)(=O)NCCC(=O)NCc2ccncc2)cc1	0.94	i	x	x	x
CNc1c(NC(=O)C2CCC(C)CC2)c(=O)oc2ccccc12 (stereo not given)	x	i	x	x	x
CNc1c(NS(=O)(=O)c2cc(OC)ccc2OC)c(=O)oc2ccccc12	1.7	i	x	x	x
SMILES	KCNQ2 pot	KCNQ2 inh	KCNQ2 block conf	KCNQ1 spec	CHO parental ctr	others
CC(C)CCOc1ccc(C2(C)NC(=O)NC2=O)cc1 (stereo not given)	x	i	x	x	x
CC(C)c1ccc(C(=O)N/N=C/c2cccc(Cl)c2Cl)cc1	-9.5	-9.5*	i	i	i
O=C(O)c1cccc(-n2nnnc2SCc2ccccn2)c1	x	i	x	x	x
O=C(Nc1ccc(C(=O)N2CCCCC2)cc1)Nc1cccc(Cl)c1	0.41	i	x	x	x
CCN1C(=O)/C(=C/N(C(C)=O)c2ccccc2)N(c2ccccc2)C1=S	-9.6	-9.6*	i	i	i
Cc1nnc(NC(=O)C2CSC3(C)CCC(=O)N23)s1 (stereo not given)	0.71	i	x	x	x
O=C(NC(=O)c1ccccc1)Nc1cccc(S(=O)(=O)N2CCCCC2)c1	x	i	x	x	x
COc1ccccc1CC(=O)NC1CCCc2ccccc21 (stereo not given)	-7.1	-7.1*	-24%*	i	i	KCNQ2 inh confirm=+
Cc1cccc(C(=O)N[C@H](C(=O)NCCc2ccc(Cl)cc2)C(C)C)c1	x	i	x	x	x
CCOC(=O)c1ccc(N2CCN(c3ccc(F)cc3)CC2)c(NC(=O)Nc2cccc(OC)c2)c1	x	i	x	x	x
CSc1nc(Cl)c(Cc2ccc(OC(C)C)cc2)c(N2CCOCC2)n1	-11	-11*	i	i	i
Cc1ccc(NC(=O)C(NC2CCCc3ccccc32)c2ccccc2)cc1Cl (stereo not given)	-8.9	-8.9*	i	i	i

High-throughput results (PubChem BioAssay)
